Laboratory results: PubChem BioAssay (NCI)
“And” between values parts separate entries of the source, which are not always exact repeats. Equal entries are not always repeated. About 83,000 compounds went through this panel and 20% of them were active in at least one assay; those are over-represented in the sample as a whole.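 For each line, cells grew in 96-well plates with the test compound present at a single concentration for 48 hours.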 The source made the active and inactive calls. Rule for the calls: active = growth percent below 10; inactive = the rest.

Experiments:
Assay in all cases: NCI-60 one-dose screen, 48 h (100 = growth as untreated, 0 = no growth, -100 = all killed)
Settings in all cases: 10 µM unless noted
[1] = test system: NCI-H23 lung
[2] = test system: NCI-H226 lung
[3] = test system: NCI-H322M lung
[4] = test system: HOP-62 NSCLC
[5] = test system: NCI-H460 lung
[6] = test system: HOP-92 NSCLC
[7] = test system: NCI-H522 lung
[8] = test system: A549/ATCC NSCLC
[9] = test system: 786-0 renal
[10] = test system: COLO 205 colon
[11] = test system: DU-145 prostate
[12] = test system: K-562 leukemia
[13] = test system: MALME-3M melanoma
[14] = test system: MDA-MB-231 breast
[15] = test system: SF-268 CNS
[16] = test system: SF-295 CNS
[17] = test system: SF-539 CNS
[18] = test system: UACC-257 melanoma
[19] = test system: M14 melanoma
[20] = test system: RXF 393 renal

Measured: growth

CN1C2CCC1[C@@H](COC(=O)c1ccccc1)[C@@H](O)C2 (stereo not given in full)
inactive: [1] 108% | [2] 99.6% | [3] 119% | [4] 99.7% | [5] 113% | [6] 69.9% | [7] 64.9% | [8] 99.2% | [9] 108% | [10] 129% | [11] 112% | [12] 81.3% | [13] 129% | [14] 103% | [15] 108% | [16] 112% | [17] 103% | [18] 97.1% | [19] 100%

O=S(=O)(F)c1cccc(Cl)c1C[P+](c1ccccc1)(c1ccccc1)c1ccccc1
inactive: [1] 108% | [2] 93.4% | [3] 97.9% | [4] 93.3% | [5] 106% | [6] 91.3% | [7] 88.8% | [8] 93.9% | [9] 104% | [10] 99.9% | [11] 109% | [12] 77.2% | [13] 90.4% | [14] 98.6% | [15] 105% | [16] 92.3% | [17] 103% | [18] 89.7% | [19] 102%

C[C@]12CCc3sc(Nc4ccc(OC(F)(F)F)cc4)nc3C1=CC[C@@H]1[C@@H]2CC[C@]2(C)C(=O)CC[C@@H]12
active: [12] 8.2% | [20] -32.2% | [16] -2.71% | [17] -5.4%
inactive: [1] 75.5% | [2] 74.9% | [3] 77.3% | [4] 80% | [5] 53.3% | [6] 75% | [7] 89.1% | [8] 67% | [9] 30.5% | [10] 67.9% | [11] 66.1% | [13] 76.8% | [14] 73.5% | [15] 68.6% | [18] 84% | [19] 83.9%

CN(C)c1ccc([N+](=O)[O-])c([N+](=O)[O-])c1
inactive: [1] 109% and 96.9% | [2] 113% and 105% | [3] 111% and 101% | [4] 113% and 122% | [5] 110% and 109% | [6] 101% and 104% | [8] 101% and 88.3% | [9] 116% and 106% | [10] 106% and 122% | [11] 103% and 113% | [12] 113% and 104% | [13] 100% | [14] 98.4% and 99.1% | [20] 111% and 95.3% | [15] 106% and 111% | [16] 112% and 106% | [17] 128% and 104% | [18] 95.7% and 88.2% | [19] 99.4% and 93.7%
-70.3% (active) and 64.7% (inactive): [7]

CCCC1CCCCC12C(=O)NC(=O)NC2=O (stereo not given)
inactive: [1] 97.2% and 101% | [2] 91.1% | [3] 105% and 94.3% | [4] 107% | [5] 101% and 109% | [6] 103% | [7] 95.5% and 89.7% | [8] 104% and 98.2% | [9] 102% and 96.6% | [10] 104% and 110% | [11] 104% and 109% | [12] 101% | [13] 86.4% and 112% | [14] 89.3% and 120% | [20] 104% and 110% | [15] 105% and 102% | [16] 95.5% and 108% | [17] 97.1% and 111% | [18] 103% and 94.1% | [19] 96.4% and 96.9%

c1ccc(CCN2CCCCC2)nc1
inactive: [1] 103% | [2] 101% | [3] 106% | [4] 95.6% | [5] 114% | [6] 91.7% | [7] 101% | [8] 95.7% | [9] 101% | [10] 106% | [12] 97.6% | [13] 141% | [14] 97.8% | [20] 114% | [15] 103% | [16] 98% | [17] 102% | [18] 108% | [19] 99.5%

O=C1CCCCC1CN1CCCCC1 (stereo not given)
inactive: [1] 99.6% | [2] 104% | [3] 94.6% | [4] 93% | [5] 101% | [6] 97.2% | [7] 84.3% | [8] 94.9% | [9] 106% | [11] 100% | [12] 119% | [13] 86.2% | [14] 116% | [20] 121% | [15] 97.7% | [16] 97.2% | [17] 97% | [18] 96.2% | [19] 109%

CC1=C([Te]c2ccccc2)C(=O)c2ccccc2C1=O
inactive: [12] 14.7%
active: [1] -33.9% | [2] -52.1% | [3] -22.8% | [4] -49.5% | [5] -57.7% | [6] -53.8% | [7] -15.3% | [8] -66.1% | [9] -46.2% | [10] -83.6% | [11] -53.4% | [13] -49.5% | [14] -24.6% | [20] -35.5% | [15] -18.1% | [16] -34.5% | [17] -71.4% | [18] -26.2% | [19] -22.1%

CCC(=O)C(CC(C)[N+](C)(C)C)(c1ccccc1)c1ccccc1 (stereo not given)
inactive: [1] 91.7% | [2] 87.8% | [3] 103% | [4] 91.6% | [5] 106% | [6] 103% | [7] 86.1% | [8] 95.8% | [9] 92.9% | [10] 85.8% | [11] 112% | [12] 103% | [13] 106% | [20] 104% | [15] 103% | [16] 95.3% | [17] 96.6% | [18] 94.7% | [19] 96.2%

CCCCOCCOP(=O)(OCCOCCCC)OCCOCCCC
inactive: [1] 101% | [2] 90.6% | [3] 120% | [4] 91.6% | [5] 99.3% | [6] 111% | [7] 100% | [9] 110% | [10] 105% | [11] 115% | [12] 88.3% | [13] 111% | [14] 99% | [20] 100% | [15] 98.5% | [16] 103% | [17] 99.6% | [19] 106%

CC[C@H](C)[C@H](NC(=O)CN(C)C)C(=O)N(C)[C@H](C[C@@H](OC(C)=O)c1nc(C(=O)NC23C4C5C2C2C3C4C52C(=O)OC)cs1)C(C)C (stereo not given in full)
inactive: [1] 21.3% | [2] 31.7% | [3] 42.2% | [4] 19.4% | [6] 66.1% | [7] 24.1% | [8] 21.3% | [9] 31.3% | [13] 35.1% | [15] 21.1% | [18] 49.2%
active: [5] 3.35% | [10] -7.69% | [11] 2.37% | [12] 7.65% | [14] 1.39% | [20] 2.8% | [16] 9.98% | [17] -1.99% | [19] -35.8%

O=C(NC1=NCC[Se]1)c1ccccc1O
inactive: [1] 65.6% | [2] 62.9% | [3] 49.4% | [4] 39% | [5] 16.2% | [6] 63.5% | [7] 60.9% | [8] 56.8% | [9] 94.7% | [10] 124% | [11] 61.1% | [12] 50.7% | [14] 69.3% | [20] 44% | [15] 43.3% | [16] 95.4% | [17] 52.9% | [18] 55.3% | [19] 42%
active: [13] -22.9%

O=C(O)c1ccc(=O)[nH]c1
inactive: [1] 88.5% and 105% | [2] 96.3% and 89.5% | [3] 108% and 105% | [4] 98.8% and 85.9% | [5] 111% and 104% | [6] 100% | [7] 101% and 99.9% | [8] 87.7% | [9] 96.7% and 99.6% | [10] 98.3% and 98.9% | [11] 114% and 111% | [12] 102% and 89.2% | [13] 109% and 104% | [14] 102% and 104% | [15] 101% and 104% | [16] 113% and 96.2% | [17] 89.5% and 98.2% | [19] 102% and 95.8%

Cc1ccc(P(=O)(O)O)cc1
inactive: [1] 108% | [2] 99.2% | [3] 111% | [4] 120% | [5] 108% | [6] 120% | [7] 101% | [8] 102% | [9] 103% | [10] 126% | [11] 116% | [12] 98.9% | [13] 96% | [14] 98.6% | [20] 98.8% | [15] 109% | [16] 100% | [17] 94.2% | [18] 103% | [19] 104%

COC(=O)CCP(CCC(=O)OC)c1ccccc1
inactive: [1] 102% | [2] 104% | [3] 107% | [4] 111% | [5] 111% | [6] 109% | [7] 102% | [8] 96.8% | [9] 102% | [10] 118% | [11] 110% | [12] 111% | [14] 117% | [20] 108% | [15] 103% | [16] 99.4% | [17] 101% | [18] 99.7% | [19] 101%
